# Test results from PMC7862700, “An all-to-all approach to the identification of sequence-specific readers for epigenetic DNA modifications on cytosine”.
# Tests used:
# Test in all cases: DAPPL (digital affinity profiling via proximity ligation, sequencing); 10 mM Tris-HCl pH 7.5, 50 mM NaCl, 1 mM DTT, 4% glycerol, room temperature, 30 min; GST-TFs on glutathione beads, 16-mer random dsDNA library, 0.1% formaldehyde crosslink after washing; high values mean tight binding
# FEV = target: T1, FEV (Homo sapiens, UniProt Q99581 1-238); conditions: protein: recombinant; tags: N-terminal GST; dsDNA, one strand shown
# T1 sequence: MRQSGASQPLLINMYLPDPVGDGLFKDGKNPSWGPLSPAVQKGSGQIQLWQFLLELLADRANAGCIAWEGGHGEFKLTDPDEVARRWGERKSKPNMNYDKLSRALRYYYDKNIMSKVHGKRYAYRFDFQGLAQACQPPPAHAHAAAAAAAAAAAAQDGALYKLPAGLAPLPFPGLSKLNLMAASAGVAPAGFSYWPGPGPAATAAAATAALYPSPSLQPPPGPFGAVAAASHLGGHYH
# In short: (§1)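 Human transcription factors fused to GST were expressed in yeast, captured on glutathione beads, given DNA barcodes and pooled with a GST-only negative control. Pools were incubated with 200 nmole of a 16-mer random double-stranded DNA library in Tris/NaCl/DTT/glycerol buffer at room temperature for 30 min. They were then washed, crosslinked with 0.1% formaldehyde, proximity-ligated (BsaI/T4 ligase, 1 h, 37 °C), PCR-amplified and sequenced on an Illumina NextSeq500. Binding signal is each 6-mer's read frequency for a factor divided by its frequency for the GST control.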
# ETV5 = ETV5 (Homo sapiens, UniProt P41161 1-510); conditions: protein: recombinant; tags: N-terminal GST; dsDNA, one strand shown
# Chain of ETV5 (P41161 whole entry): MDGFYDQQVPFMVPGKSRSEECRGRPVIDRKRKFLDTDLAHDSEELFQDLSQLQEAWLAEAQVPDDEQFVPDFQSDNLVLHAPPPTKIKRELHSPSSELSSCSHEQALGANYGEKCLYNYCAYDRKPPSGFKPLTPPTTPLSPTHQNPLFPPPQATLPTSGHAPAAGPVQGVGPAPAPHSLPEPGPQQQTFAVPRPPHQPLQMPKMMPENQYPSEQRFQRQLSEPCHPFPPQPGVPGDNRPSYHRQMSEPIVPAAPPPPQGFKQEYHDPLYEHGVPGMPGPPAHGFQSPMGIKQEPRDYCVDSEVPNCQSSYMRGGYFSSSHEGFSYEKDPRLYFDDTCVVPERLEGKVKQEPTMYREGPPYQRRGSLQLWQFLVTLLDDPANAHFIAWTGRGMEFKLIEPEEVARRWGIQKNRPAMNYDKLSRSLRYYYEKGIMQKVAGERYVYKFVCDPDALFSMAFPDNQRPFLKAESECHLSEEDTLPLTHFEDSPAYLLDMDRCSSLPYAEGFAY
# In short: as §1
# HSF1 = HSF1 (Homo sapiens, UniProt Q00613 1-529); conditions: protein: recombinant; tags: N-terminal GST; chain copies: 3; dsDNA, one strand shown
# Chain of HSF1 (Q00613 whole entry): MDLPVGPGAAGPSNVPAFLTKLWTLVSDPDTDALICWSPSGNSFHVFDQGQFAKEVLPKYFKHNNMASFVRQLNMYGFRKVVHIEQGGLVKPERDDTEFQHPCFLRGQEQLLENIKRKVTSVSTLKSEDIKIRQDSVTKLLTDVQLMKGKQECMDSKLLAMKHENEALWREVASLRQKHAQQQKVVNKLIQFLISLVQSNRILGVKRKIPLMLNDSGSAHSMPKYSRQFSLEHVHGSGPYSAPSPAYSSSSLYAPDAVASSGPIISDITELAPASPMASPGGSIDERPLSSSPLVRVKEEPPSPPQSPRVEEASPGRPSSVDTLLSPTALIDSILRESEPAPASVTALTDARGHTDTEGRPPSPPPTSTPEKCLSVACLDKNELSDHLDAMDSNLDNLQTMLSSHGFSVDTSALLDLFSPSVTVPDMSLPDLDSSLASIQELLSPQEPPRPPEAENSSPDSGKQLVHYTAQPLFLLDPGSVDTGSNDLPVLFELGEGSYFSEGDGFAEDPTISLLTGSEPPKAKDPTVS
# In short: as §1
# SPIC = target: T2, SPIC (Homo sapiens, UniProt Q8N5J4 1-248); conditions: protein: recombinant; tags: N-terminal GST; dsDNA, one strand shown
# T2 sequence: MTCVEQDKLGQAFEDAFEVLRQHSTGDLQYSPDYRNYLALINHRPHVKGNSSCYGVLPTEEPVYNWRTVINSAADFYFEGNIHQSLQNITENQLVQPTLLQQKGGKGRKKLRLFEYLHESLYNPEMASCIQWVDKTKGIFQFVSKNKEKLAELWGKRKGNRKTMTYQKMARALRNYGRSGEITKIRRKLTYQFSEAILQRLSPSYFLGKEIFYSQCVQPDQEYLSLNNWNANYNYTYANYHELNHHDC
# In short: as §1
# ELF4 = ELF4 (Homo sapiens, UniProt Q99607 1-663); conditions: protein: recombinant; tags: N-terminal GST; dsDNA, one strand shown
# Chain of ELF4 (Q99607 whole entry): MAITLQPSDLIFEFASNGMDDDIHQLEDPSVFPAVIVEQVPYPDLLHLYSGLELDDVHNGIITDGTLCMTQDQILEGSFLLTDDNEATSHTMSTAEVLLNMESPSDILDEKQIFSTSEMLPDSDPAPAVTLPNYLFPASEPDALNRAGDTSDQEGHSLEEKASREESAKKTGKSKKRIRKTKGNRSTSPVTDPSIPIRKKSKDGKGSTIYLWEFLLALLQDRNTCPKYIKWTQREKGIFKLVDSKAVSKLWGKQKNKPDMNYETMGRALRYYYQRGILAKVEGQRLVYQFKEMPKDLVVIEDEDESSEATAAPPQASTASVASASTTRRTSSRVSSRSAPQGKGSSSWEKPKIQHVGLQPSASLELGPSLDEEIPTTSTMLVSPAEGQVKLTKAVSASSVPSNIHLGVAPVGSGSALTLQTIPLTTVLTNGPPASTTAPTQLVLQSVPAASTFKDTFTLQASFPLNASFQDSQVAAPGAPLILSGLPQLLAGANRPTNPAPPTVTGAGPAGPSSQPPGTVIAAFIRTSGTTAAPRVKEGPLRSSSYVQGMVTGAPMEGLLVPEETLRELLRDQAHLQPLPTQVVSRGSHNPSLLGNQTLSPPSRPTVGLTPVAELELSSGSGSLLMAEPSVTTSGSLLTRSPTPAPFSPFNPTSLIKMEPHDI
# In short: as §1
# ELK4 = target: T3, ELK4 (Homo sapiens, UniProt P28324-2 1-405); conditions: protein: recombinant; tags: N-terminal GST; dsDNA, one strand shown
# T3 sequence: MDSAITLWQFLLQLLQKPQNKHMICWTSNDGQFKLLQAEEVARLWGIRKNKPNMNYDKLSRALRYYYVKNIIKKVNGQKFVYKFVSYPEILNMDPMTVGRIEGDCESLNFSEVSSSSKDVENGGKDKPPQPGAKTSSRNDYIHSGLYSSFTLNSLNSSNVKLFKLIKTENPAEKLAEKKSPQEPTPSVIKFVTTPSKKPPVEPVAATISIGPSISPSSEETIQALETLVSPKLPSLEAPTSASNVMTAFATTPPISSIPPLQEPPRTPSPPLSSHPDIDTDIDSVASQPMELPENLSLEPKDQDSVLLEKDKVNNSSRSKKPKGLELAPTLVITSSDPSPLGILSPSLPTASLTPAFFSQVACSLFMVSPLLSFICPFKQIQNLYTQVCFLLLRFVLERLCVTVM
# In short: as §1
# ETV2 = target: T4, ETV2 (Homo sapiens, UniProt O00321 1-342); conditions: protein: recombinant; tags: N-terminal GST; dsDNA, one strand shown
# T4 sequence: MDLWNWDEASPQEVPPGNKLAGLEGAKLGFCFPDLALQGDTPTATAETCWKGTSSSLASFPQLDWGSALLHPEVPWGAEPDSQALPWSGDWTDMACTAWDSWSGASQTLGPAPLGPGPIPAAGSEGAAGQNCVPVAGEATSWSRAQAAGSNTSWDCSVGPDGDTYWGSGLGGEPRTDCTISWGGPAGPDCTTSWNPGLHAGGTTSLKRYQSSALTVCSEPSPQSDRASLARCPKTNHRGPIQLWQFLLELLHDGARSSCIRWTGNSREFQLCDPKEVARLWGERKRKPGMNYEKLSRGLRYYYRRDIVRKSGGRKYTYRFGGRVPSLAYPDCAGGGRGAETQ
# In short: as §1
# ELF3 = target: T5, ELF3 (Homo sapiens, UniProt P78545 1-371); conditions: protein: recombinant; tags: N-terminal GST; dsDNA, one strand shown
# T5 sequence: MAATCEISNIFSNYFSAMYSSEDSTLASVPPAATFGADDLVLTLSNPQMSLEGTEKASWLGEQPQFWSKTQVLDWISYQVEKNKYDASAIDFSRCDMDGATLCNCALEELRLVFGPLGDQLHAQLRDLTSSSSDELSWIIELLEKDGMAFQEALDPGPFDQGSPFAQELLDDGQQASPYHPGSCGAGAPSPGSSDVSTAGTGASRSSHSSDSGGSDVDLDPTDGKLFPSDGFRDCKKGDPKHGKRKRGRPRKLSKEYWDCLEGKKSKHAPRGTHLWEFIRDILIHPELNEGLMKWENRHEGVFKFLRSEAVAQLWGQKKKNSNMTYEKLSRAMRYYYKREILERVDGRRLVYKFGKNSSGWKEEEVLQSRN
# In short: as §1
# CRX = CRX (Homo sapiens, UniProt O43186 1-299); conditions: protein: recombinant; tags: N-terminal GST; dsDNA, one strand shown
# Chain of CRX (O43186 whole entry): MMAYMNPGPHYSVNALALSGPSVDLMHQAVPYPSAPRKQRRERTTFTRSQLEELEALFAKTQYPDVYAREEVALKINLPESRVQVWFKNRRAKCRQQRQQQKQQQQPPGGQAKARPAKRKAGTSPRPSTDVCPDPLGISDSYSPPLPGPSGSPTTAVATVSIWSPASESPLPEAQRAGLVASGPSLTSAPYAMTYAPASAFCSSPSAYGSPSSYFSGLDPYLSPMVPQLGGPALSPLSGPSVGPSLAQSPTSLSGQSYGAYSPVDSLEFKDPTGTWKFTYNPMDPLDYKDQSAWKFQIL
# In short: as §1
# ETV1 = ETV1 (Homo sapiens, UniProt P50549 1-477); conditions: protein: recombinant; tags: N-terminal GST; dsDNA, one strand shown
# Chain of ETV1 (P50549 whole entry): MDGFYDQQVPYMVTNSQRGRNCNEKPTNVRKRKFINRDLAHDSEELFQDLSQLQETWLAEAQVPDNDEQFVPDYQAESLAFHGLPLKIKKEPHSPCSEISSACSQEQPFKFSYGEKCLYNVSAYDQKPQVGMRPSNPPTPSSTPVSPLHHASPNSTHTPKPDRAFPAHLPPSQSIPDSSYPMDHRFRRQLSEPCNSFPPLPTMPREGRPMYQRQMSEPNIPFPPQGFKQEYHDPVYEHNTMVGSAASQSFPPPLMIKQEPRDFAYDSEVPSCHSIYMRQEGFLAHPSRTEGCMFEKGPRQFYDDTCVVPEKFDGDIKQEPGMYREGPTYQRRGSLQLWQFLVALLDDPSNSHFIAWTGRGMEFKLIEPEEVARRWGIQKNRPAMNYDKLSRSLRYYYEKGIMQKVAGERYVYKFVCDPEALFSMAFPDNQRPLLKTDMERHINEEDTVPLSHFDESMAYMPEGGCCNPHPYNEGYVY
# In short: as §1
# ERF = target: T6, ERF (Homo sapiens, UniProt P50548 1-548); conditions: protein: recombinant; tags: N-terminal GST; dsDNA, one strand shown
# T6 sequence: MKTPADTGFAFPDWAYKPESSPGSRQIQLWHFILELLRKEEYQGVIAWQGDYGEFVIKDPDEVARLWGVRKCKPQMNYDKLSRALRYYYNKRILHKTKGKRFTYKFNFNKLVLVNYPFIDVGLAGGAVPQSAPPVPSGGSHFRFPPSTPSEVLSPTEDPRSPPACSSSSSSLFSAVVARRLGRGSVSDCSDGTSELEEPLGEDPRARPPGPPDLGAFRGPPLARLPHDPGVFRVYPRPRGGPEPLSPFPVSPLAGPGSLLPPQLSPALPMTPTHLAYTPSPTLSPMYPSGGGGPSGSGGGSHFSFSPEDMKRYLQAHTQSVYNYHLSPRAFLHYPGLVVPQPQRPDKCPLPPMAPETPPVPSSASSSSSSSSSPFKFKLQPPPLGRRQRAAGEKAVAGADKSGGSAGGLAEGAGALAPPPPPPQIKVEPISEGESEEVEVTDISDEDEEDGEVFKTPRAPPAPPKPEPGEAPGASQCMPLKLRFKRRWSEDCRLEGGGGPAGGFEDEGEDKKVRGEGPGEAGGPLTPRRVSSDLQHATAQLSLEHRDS
# In short: as §1
# ETV3L = target: T7, ETV3L (Homo sapiens, UniProt Q6ZN32 1-361); conditions: protein: recombinant; tags: N-terminal GST; dsDNA, one strand shown
# T7 sequence: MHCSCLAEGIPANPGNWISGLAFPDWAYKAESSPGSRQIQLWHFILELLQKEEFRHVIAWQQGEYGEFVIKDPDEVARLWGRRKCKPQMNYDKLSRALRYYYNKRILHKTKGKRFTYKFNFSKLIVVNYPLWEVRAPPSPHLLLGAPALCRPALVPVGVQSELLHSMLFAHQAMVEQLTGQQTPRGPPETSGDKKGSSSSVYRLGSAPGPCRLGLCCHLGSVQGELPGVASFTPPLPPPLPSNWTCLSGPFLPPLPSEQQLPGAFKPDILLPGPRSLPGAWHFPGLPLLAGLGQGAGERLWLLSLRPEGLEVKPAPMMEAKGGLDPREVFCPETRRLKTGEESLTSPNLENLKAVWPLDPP
# In short: as §1
# ETS2 = target: T8, ETS2 (Homo sapiens, UniProt P15036 1-469); conditions: protein: recombinant; tags: N-terminal GST; dsDNA, one strand shown
# T8 sequence: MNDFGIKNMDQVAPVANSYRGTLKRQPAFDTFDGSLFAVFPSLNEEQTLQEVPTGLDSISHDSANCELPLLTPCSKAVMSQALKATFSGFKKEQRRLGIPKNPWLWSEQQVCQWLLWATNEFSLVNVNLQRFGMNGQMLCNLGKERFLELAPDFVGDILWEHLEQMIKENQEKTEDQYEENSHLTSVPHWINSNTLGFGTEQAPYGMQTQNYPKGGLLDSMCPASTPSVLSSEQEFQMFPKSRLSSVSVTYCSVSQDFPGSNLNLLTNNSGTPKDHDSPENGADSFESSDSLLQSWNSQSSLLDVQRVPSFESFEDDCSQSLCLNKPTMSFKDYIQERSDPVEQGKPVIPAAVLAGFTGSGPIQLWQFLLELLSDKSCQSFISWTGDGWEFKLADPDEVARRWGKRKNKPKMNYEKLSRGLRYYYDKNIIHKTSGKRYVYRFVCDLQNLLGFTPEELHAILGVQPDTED
# In short: as §1
# SPDEF = target: T9, SPDEF (Homo sapiens, UniProt O95238 1-335); conditions: protein: recombinant; tags: N-terminal GST; dsDNA, one strand shown
# T9 sequence: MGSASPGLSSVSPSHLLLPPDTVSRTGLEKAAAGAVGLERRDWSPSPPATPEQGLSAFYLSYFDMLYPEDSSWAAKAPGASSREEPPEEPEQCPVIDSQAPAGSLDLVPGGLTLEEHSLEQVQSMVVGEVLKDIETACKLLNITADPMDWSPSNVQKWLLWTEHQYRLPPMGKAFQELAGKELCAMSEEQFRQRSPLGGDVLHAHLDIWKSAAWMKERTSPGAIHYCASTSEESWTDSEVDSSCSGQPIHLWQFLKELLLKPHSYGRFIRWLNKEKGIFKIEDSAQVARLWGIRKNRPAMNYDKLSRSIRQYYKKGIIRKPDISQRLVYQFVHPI
# In short: as §1
# ETV7 = target: T10, ETV7 (Homo sapiens, UniProt Q9Y603 1-341); conditions: protein: recombinant; tags: N-terminal GST; dsDNA, one strand shown
# T10 sequence: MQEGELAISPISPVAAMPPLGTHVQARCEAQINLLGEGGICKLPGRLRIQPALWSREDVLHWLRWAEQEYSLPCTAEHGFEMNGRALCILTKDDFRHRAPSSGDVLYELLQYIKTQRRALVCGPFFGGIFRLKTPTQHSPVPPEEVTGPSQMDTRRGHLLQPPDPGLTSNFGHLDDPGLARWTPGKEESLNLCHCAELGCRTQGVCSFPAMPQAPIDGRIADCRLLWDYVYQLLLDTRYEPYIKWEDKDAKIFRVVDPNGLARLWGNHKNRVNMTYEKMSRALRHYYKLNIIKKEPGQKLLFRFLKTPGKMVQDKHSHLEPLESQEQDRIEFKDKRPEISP
# In short: as §1
# ELF5 = target: T11, ELF5 (Homo sapiens, UniProt Q9UKW6-2 1-255); conditions: protein: recombinant; tags: N-terminal GST; dsDNA, one strand shown
# T11 sequence: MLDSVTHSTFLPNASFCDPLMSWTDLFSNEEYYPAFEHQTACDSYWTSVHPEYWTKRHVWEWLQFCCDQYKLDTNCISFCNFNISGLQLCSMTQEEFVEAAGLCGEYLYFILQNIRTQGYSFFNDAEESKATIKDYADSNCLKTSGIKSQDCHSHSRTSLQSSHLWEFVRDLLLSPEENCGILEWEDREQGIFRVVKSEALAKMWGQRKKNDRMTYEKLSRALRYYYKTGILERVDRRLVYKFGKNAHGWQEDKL
# In short: as §1
# ETV3 = target: T12, ETV3 (Homo sapiens, UniProt P41162-2 1-143); conditions: protein: recombinant; tags: N-terminal GST; dsDNA, one strand shown
# T12 sequence: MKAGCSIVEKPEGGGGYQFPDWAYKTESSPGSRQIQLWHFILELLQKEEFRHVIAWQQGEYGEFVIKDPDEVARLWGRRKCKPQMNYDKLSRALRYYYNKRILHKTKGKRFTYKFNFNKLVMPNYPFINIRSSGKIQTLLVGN
# In short: as §1
# ETV6 = ETV6 (Homo sapiens, UniProt P41212 1-452); conditions: protein: recombinant; tags: N-terminal GST; dsDNA, one strand shown
# Chain of ETV6 (P41212 whole entry): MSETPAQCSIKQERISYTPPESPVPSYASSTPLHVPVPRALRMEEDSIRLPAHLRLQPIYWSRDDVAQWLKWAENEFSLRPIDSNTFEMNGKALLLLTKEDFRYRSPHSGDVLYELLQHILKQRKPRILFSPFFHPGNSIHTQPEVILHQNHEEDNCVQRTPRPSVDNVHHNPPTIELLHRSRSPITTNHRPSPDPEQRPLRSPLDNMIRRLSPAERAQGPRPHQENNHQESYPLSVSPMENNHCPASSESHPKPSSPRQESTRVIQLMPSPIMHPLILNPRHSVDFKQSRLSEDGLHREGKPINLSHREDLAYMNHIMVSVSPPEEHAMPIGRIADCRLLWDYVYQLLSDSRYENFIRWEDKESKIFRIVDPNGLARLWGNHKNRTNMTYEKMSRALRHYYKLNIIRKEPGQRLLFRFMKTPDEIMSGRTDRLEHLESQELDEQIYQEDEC
# In short: as §1
sequence,measurement,setting,value
ACCTAA,binding signal,FEV,"1.12 fold enrichment (6-mer frequency, TF over GST control)"
same,binding signal,ETV5,"1.22 fold enrichment (6-mer frequency, TF over GST control)"
same,binding signal,HSF1,"1.21 fold enrichment (6-mer frequency, TF over GST control)"
same,binding signal,SPIC,"1.21 fold enrichment (6-mer frequency, TF over GST control)"
same,binding signal,ELF4,"1.27 fold enrichment (6-mer frequency, TF over GST control)"
same,binding signal,ELK4,"1.13 fold enrichment (6-mer frequency, TF over GST control)"
same,binding signal,ETV2,"1.17 fold enrichment (6-mer frequency, TF over GST control)"
same,binding signal,ELF3,"1.2 fold enrichment (6-mer frequency, TF over GST control)"
same,binding signal,CRX,"1.57 fold enrichment (6-mer frequency, TF over GST control)"
same,binding signal,ETV1,"1.18 fold enrichment (6-mer frequency, TF over GST control)"
same,binding signal,ERF,"1.17 fold enrichment (6-mer frequency, TF over GST control)"
same,binding signal,ETV3L,"1.18 fold enrichment (6-mer frequency, TF over GST control)"
same,binding signal,ETS2,"1.17 fold enrichment (6-mer frequency, TF over GST control)"
same,binding signal,SPDEF,"1.19 fold enrichment (6-mer frequency, TF over GST control)"
same,binding signal,ETV7,"1.18 fold enrichment (6-mer frequency, TF over GST control)"
same,binding signal,ELF5,"1.14 fold enrichment (6-mer frequency, TF over GST control)"
same,binding signal,ETV3,"1.03 fold enrichment (6-mer frequency, TF over GST control)"
same,binding signal,ETV6,"1.18 fold enrichment (6-mer frequency, TF over GST control)"
